# The list is not random: actives were taken first. Their share in the collection is about 19%.
# HepG2 tox: kills HepG2 cells in TGF-b inhibitor counter-screen; HepG2 CAGA-GFP viability, ATP luminescence, 18 h; Potency, µM (titrated, usually from 46.1 µM), for inactives: at the top dose activity change, negative = cytotoxicity, most hits filed as cytotoxic; 0.76% of 410,000 active; further: potency means the concentration at half of the fitted maximal effect
#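 HepG2 CAGA-GFP cells (1000/well, DMEM with 1% FBS) received compound, then TGF-beta at 500 pg/mL final, and were incubated 18 hours at 37 degrees C. Viability was read by CellTiter-Glo luminescence. Media-only wells were set as complete cell-killing and DMSO as no toxicity.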
# TDP1 cell CPT: growth inhibition of DT40 Tdp1-/-;hTDP1 cells with camptothecin (screen for TDP1 inhibitors); chicken DT40 Tdp1-/-;hTDP1 cells + 20 nM CPT, ATP luminescence, 48 h; Potency, µM (top dose mostly 46.2 µM), without a hit: at the top dose activity change, negative = growth inhibition, most hits filed as inhibitors; 12% of 420,000 active; AID 686979; further: potency means the concentration at half of the fitted maximal effect; on the % scale 0 is the no-effect control and ±100 the full control effect; nearly all actives have a fitted effect of over 55% in size
#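 Chicken DT40 Tdp1-/- cells complemented with human TDP1, 400 cells/well, exposed to compounds plus 20 nM camptothecin for at least 48 h at 37 C; viability read as ATP content by CellTiter-Glo luminescence.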
# TGFb inhibitor: inhibitors of TGF-b signaling. HepG2 CAGA-GFP TGF-b/SMAD3 reporter, GFP fluorescence, 18 h; TGF-beta stimulated, 500 pg/mL final. Potency, µM (highest dose often 46.1 µM), for inactives: top-dose activity, negative = inhibition, actives largely listed as inhibitors. 1.2% of 410,000 active. AID 588855; further: potency means the concentration at half of the fitted maximal effect; on the % scale 0 is the no-effect control and ±100 the full control effect; nearly all actives have a fitted effect of over 65% in size
#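 Smad-responsive CAGA-GFP expression was quantified in HEPG2 cells exposed to compounds and 500 pg/mL final TGF-beta for 18 h at 37 degrees C; unstimulated wells defined full inhibition.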
# DT40 TDP1 no CPT: qHTS for Inhibitors of human tyrosyl-DNA phosphodiesterase 1 (TDP1): qHTS in cells in absence of CPT | DT40 Tdp1-/- hTDP1 cells, no CPT, ATP luminescence, 48 h | Potency, µM (titrated, usually from 46.2 µM), for inactives: at the top dose activity change, negative = growth inhibition, actives largely listed as inhibitors | 15% of 420,000 active | AID 686978, 2013; further: potency means the concentration at half of the fitted maximal effect; on the % scale 0 is the no-effect control and ±100 the full control effect; nearly all actives have a fitted effect of over 55% in size
#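 Stably hTDP1-transfected Tdp1-null chicken DT40 cells were treated with library compounds minus camptothecin and grown for at least 48 hr at 37 °C, after which cellular ATP was quantified by luminescence.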
# ASM inhibitor: inhibitors of human secretory acid sphingomyelinase | Potency, µM (top dose mostly 57.5 µM), for inactives: at the top dose activity change, negative = inhibition, actives largely listed as inhibitors | 0.006% of 340,000 active | AID 504937 | placental ASM, HMU-PC fluorogenic substrate, 60 min | P17405; further: potency means the concentration at half of the fitted maximal effect
# Target sequence (P17405 47-631 limits assumed): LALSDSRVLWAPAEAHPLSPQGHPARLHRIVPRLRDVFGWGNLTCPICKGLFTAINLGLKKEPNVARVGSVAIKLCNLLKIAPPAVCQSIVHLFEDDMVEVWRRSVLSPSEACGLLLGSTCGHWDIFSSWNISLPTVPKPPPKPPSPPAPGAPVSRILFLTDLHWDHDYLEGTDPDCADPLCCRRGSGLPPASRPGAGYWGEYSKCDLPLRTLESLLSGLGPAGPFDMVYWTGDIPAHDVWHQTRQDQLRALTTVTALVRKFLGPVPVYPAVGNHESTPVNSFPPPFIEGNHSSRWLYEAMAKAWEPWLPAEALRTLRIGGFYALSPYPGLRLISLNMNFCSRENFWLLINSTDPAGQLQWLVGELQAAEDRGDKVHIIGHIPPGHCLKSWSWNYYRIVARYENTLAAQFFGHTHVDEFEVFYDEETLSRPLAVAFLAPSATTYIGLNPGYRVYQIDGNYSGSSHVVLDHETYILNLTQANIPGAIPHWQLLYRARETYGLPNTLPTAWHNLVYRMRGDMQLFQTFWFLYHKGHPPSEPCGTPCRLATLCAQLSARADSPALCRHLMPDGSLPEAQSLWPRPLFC
#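 qHTS format. ASM enzyme prepared from human placenta hydrolyses the fluorogenic substrate HMU-PC0 (9 uM final) over 60 min at 37 °C after a 10 min compound preincubation.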
# IL1B secr inh: inflammasome signaling inhibition, IL-1 beta readout | THP-1 LPS/ATP IL-1B secretion, AlphaLISA, 16 h; hits give low values | activity change, % at 57.5 µM | 4.7% of 360,000 active | AID 743279; in the data active means activity change below about -50%; inconclusive means mostly about -30% to -49%; further: on the % scale 0 is the no-effect control and ±100 the full control effect
#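 THP-1 cells pretreated 1 hr with compounds (up to 57.5 uM final), then stimulated with LPS (250 ng/mL final) plus ATP (1.25 mM final); secreted IL-1B measured by AlphaLISA after 16 hr, decreased signal indicating inhibition.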
# * hit, by the source's call; ? = inconclusive; nt = no result given; [ ] = another dose, or the depositor's remark. Unless noted, the call rests on the fitted dose curve; in most records, active means well fitted curve in the direction sought with a large enough effect; inconclusive means small, poorly fitted or top-dose-only effect, or another doubt; inactive means no such curve, though single readings can be large; an effect the other way counts as inactive or inconclusive.
SMILES,HepG2 tox,TDP1 cell CPT,TGFb inhibitor,DT40 TDP1 no CPT,ASM inhibitor,IL1B secr inh
CCN1CCN(C(=O)c2ccc3c(c2)N(Cc2ccc(F)cc2)C(=O)c2ccccc2S3(=O)=O)CC1,-9.4%,?,nt,?,nt,nt
Cc1ccc(-n2nnc(-c3nccn3C)n2)cc1,-32.4%,23.1µM*,1.5%,20.6µM*,3.2%,10.8
CCN(CC)C(=O)C1=C(C)N(Cc2ccc(C(C)(C)C)cc2)C(=O)C(CC(=O)NCc2ccco2)C1 (configuration not stated),-8.6%,?,10.1%,23.1µM*,nt,?
Cc1ccc(N2C(=O)C3C(C2=O)N2CCCN2C3c2ccccc2)cc1C (configuration not stated),2.8%,1.3%,-0.1%,-6.7%,4.4%,0.0
Cc1cccc(C)c1OCC(=O)Nc1ccc2c(c1)C(=O)NC2=O,1.5%,-15.0%,-1.7%,-1.2%,2.4%,11.0
COC(=O)C1=C(C)NC(C)=C(C(=O)OC)C1c1ccc(-c2cccc([N+](=O)[O-])c2)o1,-19.7%,?,-25.9%,?,-9.7%,?
CCCC(=O)NC(c1ccco1)c1c(O)ccc2ccccc12 (configuration not stated),-19.7%,?,-0.7%,?,46.4%,9.6
O=C(O)CC1(CC(=O)Nc2ccc3sccc3c2)CCCCC1,4.9%,2.0%,-5.9%,-4.5%,-2.4%,8.4
C=CCn1c(C)cc(C2=NNC(=Nc3ccc(C)cc3)SC2)c1C,-10.5%,?,-0.8%,?,-2.5%,-3.7
O=C(Nc1ccccc1C(F)(F)F)c1ccc(CN2CCC(Cc3ccccc3)CC2)cc1,-52.4%,18.4µM*,?,-95.6%,2.5%,-52.2*
O=C(/C=C/C=C/c1ccccc1)c1ccco1,-37.9%,?,-7.4%,18.4µM*,23.3%,?
COc1ccc([C@@H]2[C@@H]3C(=O)N(C(C)(C)C)C(=O)[C@@H]3[C@]3(Cc4ccccc4)C(=O)N(c4ccc(C)cc4)C(=O)N23)cc1,1.4%,?,-5.3%,-1.5%,-2.3%,14.6
O=C(Nc1nc(-c2ccccc2)cs1)c1cccnc1,0.9%,?,-9.0%,?,-2.7%,-19.2
C=CCN(CC=C)C(=O)C1c2ccccc2Oc2ccccc21,-47.6%,25.9µM*,-2.0%,?,nt,0.0
CCN(CC)C(=O)[C@H]1C[C@H](CC(=O)NCCCOC)C(=O)N2CCc3c([nH]c4cc(-c5ccco5)ccc34)[C@]12C,-1.5%,14.6µM*,-11.1%,18.4µM*,19.1%,27.0
CCC1CN(CCNC(=O)c2cccc(N3CCCC3=O)c2)Cc2cc(OC)ccc2O1 (configuration not stated),nt,-6.0%[9.04 µM],nt,-16.3%,nt,nt
CCOC(=O)c1c(C)[nH]c(N=Nc2cccc(OC)c2)c1C,-22.4%,-5.0%,3.5%,?,-18.6%,-67.1*
COc1nc2ccccc2nc1N1CCN(c2ccc(F)cc2)CC1,-17.7%,-22.4%,-4.3%,3.8%,-0.5%,33.4
Cc1ccc(Cl)cc1NC(=O)C(NS(=O)(=O)c1cccc2nsnc12)c1ccccc1 (configuration not stated),-1.0%,?,?,?,nt,nt
O=C(/C=C/c1ccco1)Nc1ccc2nc3n(c(=O)c2c1)CCCC3,-21.0%,?,-20.7%,-21.1%,-2.3%,-51.1*
CC(C)(C)OC(=O)N1CCC(c2c(C(=O)Nc3ccc4c(c3)OCCO4)cnn2-c2ccccc2)CC1,2.1%,23.1µM*,?,18.4µM*,nt,nt
CCOC(=O)c1nc(NCc2ccccc2)c2ccccc2n1,-2.0%,?,9.3%,?,-0.9%,34.5
COC(=O)/C=C1/N/C(=N\c2nc(C)cc(C)n2)N(c2cccc(C)c2)C1=O,-8.3%,?,?,?,3.1%,-68.6*
CCOC(=O)c1cccc(Nc2c3c(nc4ccccc24)CCC3)c1,-40.2%,?,?,13µM*,nt,nt
CCOc1ccc2nc(NC(NC(=O)CC)(C(=O)OC)C(F)(F)F)sc2c1 (configuration not stated),10.0%,-24.2%,?,-27.7%,6.0%,24.4
SMILES,HepG2 tox,TDP1 cell CPT,TGFb inhibitor,DT40 TDP1 no CPT,ASM inhibitor,IL1B secr inh
COc1ccccc1OCCSc1nnc(C)n1-c1ccccc1,-8.4%,-21.7%,5.3%,-12.9%,2.9%,0.0
COc1ccc(-c2coc3c(C(=O)NCCN(C)C)cccc23)c(C)c1,-30.6%,?,28.1%,?,nt,-21.4
Cc1ccc(NC(=O)Cn2cc(C(=O)c3cccs3)c3ccccc32)cc1C,-16.1%,?,?,?,nt,nt
CC(C)(C)NC(=O)C(c1ccco1)N(C(=O)Cn1nnc(-c2ccc(F)cc2)n1)c1cccc(F)c1 (configuration not stated),-1.7%,?,-9.0%,20.6µM*,-3.9%,-3.6
CCN(CC)S(=O)(=O)c1ccc2nc(NC(=O)c3ccccc3OC)sc2c1,-3.9%,?,-4.9%,5.17µM*,nt,nt
COCC(C)NS(=O)(=O)c1ccccc1 (configuration not stated),1.1%,-23.3%,0.9%,-2.9%,-0.2%,1.7
O=C(Cc1cccc(NC(=O)C2CCN(C(=O)C3CCCC3)CC2)c1)Nc1cccc(C(=O)N2CCOCC2)c1,4.7%,25.9%,-0.9%,-2.3%,1.8%,-21.1
O=C(N/N=C/c1cc2c3c(c1O)CCCN3CCC2)c1ccccc1O,-60.2%,3.66µM*,?,4.61µM*,47.6%,220.6
O=c1c2ccccc2sc2ccc(NCCCN3CCOCC3)cc12,-63.3%,?,-2.4%,23.1µM*,-11.0%,0.0
CC(C)(C)C1CCc2onc(C(=O)NCc3ccc(F)cc3)c2C1 (configuration not stated),-7.3%,?,?,?,-5.8%,-29.6
CNC(=O)c1ccc(NC(=O)C2CCN(c3ncnc4sc(C)c(C)c34)CC2)cc1,25.9%,?,7.6%,?,-10.2%,-15.7
